Experiment [1] in a line: small molecules captured by biotinylated probe aFSTL3 – biochemical, small-molecule microarray, fluorescence 635/667, stem cell growth factor project, primary screen (AID 1064).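 Also: measures binding of the biotinylated anti-FSTL3 antibody to printed compounds.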 The note with it: higher = more signal.
The nature of experiment [2]: binders from COS7 lysate, DM2A8 probe, primary screen, torsin A project, cell lysate, small-molecule microarray, fluorescence 635/667 (AID 1065). The note with it: higher = more signal, COS7 lysate expressing mutant human TOR1A.
Experiment [3] in a line: small molecules captured by biotinylated probe aFGF2 – biochemical, small-molecule microarray, fluorescence 635/667, stem cell growth factor project, primary screen (AID 1067).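 Also: measures binding of biotinylated aFGF2 protein to printed compounds on slides; z-score merges feature fluorescence and signal-to-noise across triplicate slides.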 The conditions noted are these: higher = more signal.
A short description of experiment [4]: small molecules captured by biotinylated probe aFGF10 – biochemical, small-molecule microarray, fluorescence 635/667, stem cell growth factor project, primary screen (AID 1071).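 Also: score merges 667 nm spot intensity and signal to noise from triplicate slides.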 The note with it: higher = more signal.
The target of experiment [5] is Neurogenic locus notch homolog protein 2 (Homo sapiens) (UniProt Q04721). The experiment in a line: small molecules binding Notch2 protein – biochemical, small-molecule microarray, 635 nm fluorescence, stem cell growth factors, primary screen (AID 1073). The conditions noted are these: higher = more signal.
Chain of Neurogenic locus notch homolog protein 2 (Homo sapiens) (Q04721 whole entry, looked up, canonical isoform): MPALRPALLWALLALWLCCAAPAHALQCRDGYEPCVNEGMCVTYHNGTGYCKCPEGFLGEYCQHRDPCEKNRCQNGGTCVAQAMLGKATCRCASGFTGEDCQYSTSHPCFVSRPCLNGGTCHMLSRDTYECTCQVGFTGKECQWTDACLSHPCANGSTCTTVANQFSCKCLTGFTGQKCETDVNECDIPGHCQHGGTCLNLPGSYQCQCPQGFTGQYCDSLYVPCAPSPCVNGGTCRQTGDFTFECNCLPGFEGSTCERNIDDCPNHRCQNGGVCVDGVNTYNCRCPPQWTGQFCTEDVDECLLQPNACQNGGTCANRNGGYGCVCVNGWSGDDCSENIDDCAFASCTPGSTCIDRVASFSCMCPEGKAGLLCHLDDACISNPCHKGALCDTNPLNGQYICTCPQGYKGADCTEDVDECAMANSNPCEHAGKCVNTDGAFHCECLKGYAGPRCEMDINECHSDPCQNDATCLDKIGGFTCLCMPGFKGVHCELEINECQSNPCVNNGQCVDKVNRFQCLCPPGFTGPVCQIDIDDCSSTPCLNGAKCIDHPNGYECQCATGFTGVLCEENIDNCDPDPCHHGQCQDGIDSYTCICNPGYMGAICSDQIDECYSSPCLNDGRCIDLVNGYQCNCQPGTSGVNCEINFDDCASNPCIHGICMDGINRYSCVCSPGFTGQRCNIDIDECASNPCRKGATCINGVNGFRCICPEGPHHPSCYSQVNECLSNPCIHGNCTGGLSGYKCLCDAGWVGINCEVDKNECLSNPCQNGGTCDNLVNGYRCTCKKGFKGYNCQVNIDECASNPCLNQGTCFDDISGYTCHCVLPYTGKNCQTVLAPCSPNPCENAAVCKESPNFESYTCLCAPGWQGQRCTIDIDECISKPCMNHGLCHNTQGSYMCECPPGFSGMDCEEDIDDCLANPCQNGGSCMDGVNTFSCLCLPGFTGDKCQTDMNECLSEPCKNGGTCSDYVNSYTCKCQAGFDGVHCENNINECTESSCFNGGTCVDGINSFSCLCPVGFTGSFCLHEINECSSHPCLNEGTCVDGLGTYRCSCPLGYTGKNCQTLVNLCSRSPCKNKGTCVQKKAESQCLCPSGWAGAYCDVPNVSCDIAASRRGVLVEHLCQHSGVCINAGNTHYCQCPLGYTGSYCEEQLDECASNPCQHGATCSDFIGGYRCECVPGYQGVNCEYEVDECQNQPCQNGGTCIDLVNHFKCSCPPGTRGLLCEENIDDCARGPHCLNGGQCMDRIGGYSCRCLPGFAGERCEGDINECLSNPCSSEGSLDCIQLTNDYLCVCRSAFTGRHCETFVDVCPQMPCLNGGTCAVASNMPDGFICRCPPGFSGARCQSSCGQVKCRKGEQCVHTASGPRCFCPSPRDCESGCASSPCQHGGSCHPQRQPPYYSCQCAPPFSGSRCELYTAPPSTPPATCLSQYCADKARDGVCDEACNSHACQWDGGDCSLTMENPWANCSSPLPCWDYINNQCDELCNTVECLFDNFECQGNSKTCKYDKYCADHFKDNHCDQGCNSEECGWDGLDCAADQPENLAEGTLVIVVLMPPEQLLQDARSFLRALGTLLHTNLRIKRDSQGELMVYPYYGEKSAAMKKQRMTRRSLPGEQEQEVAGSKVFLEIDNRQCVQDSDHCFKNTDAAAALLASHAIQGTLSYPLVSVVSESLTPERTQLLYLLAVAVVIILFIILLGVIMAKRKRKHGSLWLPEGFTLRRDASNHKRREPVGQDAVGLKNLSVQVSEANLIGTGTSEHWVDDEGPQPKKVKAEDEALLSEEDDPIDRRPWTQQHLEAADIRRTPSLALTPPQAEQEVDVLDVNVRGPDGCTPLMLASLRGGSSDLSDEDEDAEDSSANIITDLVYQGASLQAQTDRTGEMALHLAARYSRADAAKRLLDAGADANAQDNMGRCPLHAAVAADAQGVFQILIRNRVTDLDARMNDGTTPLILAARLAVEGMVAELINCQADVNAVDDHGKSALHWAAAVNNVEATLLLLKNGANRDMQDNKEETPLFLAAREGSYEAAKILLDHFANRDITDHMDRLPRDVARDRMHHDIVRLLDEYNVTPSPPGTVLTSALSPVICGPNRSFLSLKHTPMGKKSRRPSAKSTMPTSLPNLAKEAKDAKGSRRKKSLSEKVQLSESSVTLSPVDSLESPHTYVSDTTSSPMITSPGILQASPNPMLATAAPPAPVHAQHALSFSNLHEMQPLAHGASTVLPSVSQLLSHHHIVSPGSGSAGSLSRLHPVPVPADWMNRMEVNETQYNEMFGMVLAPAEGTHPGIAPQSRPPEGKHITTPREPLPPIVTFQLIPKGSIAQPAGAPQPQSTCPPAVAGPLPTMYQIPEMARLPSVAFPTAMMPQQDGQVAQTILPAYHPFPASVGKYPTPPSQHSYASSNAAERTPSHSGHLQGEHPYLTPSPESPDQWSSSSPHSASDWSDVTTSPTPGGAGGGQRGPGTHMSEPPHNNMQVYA
Experiment [6] addresses Pro-neuregulin-1, membrane-bound isoform (Homo sapiens) (UniProt Q02297). The experiment in a line: small molecules binding neuregulin-1 protein – biochemical, small-molecule microarray, fluorescence 635/667, psychiatric disease protein project, primary screen (AID 1075).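 Also: score combines 667 nm spot fluorescence with signal to noise.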 The conditions noted are these: NRG1 binding, 635 nm fluorescence, higher = more signal.
The subject of experiment [7] is Neuregulin-1 EGF-like domain. Description: small molecules binding NRG1 EGF domain – biochemical, small-molecule microarray, 635 nm fluorescence, primary screen (AID 1081).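 Also: binding of the protein to compounds printed on small-molecule microarray slides.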 The conditions noted are these: higher = more signal.
Experiment [8] in a line: FRG1 expression reporter modulators in myotubes – cell-based, C2C12 myotubes, firefly/Renilla luciferase, luminescence, FRG1 inhibition for FSHD, primary screen (AID 1084). The note with it: FRG1 promoter luciferase, higher = more signal, called active from +8 up or from −8 down.
Experiment [9] in a line: small molecules captured by biotinylated probe aFST – biochemical, small-molecule microarray, fluorescence 635/667, stem cell growth factor project, primary screen (AID 1086).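 Also: score merges 667 nm fluorescence with signal-to-noise of each printed compound spot.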 The conditions noted are these: higher = more signal.
Experiment [10] can be described thus: binders of probe aHhip on microarray, primary screen, stem cell growth factor project, biochemical, small-molecule microarray, fluorescence 635/667 (AID 1087).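 Also: score merges spot fluorescence at 667nm with spot signal to noise ratio.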 The conditions noted are these: higher = more signal.
The subject of experiment [11] is PRMT1 (protein arginine N-methyltransferase 1). Description: small molecules binding arginine methyltransferase PRMT1 – biochemical, small-molecule microarray, 635 nm fluorescence, primary screen (AID 1088).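 Also: binding of Prmt1 protein to compounds spotted on small-molecule microarray slides.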 The note with it: higher = more signal.
Experiment [12] in a line: growth effects on S. cerevisiae YJM789 – YJM789 clinical isolate, OD600, 24 h, basal, primary screen (AID 1089).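 Also: growth of clinical yeast isolate S. cerevisiae YJM 789 seeded 1000 cells per well; test concentration not given here.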 The note with it: higher = more signal, called active from +8 up or from −8 down.
The nature of experiment [13]: S. pombe growth modifiers, basal conditions – strain 972, OD600, 24 h, no modulator, primary screen (AID 1090).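 Also: basal condition with compound alone and no growth modifier present; test concentration not given here.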 The note with it: S. pombe 972 growth, higher = more signal, called active from +8 up or from −8 down.
Experiment [14] is described as follows: budding yeast growth modifiers under rapamycin – strain BY4716, OD600, 96 h, primary screen (AID 1091). Also: test concentration not given here. The note with it: S. cerevisiae BY4716 + rapamycin, higher = more signal, called active from +8 up or from −8 down.
For experiment [15], the target named is Torsin-1A-interacting protein 2 (Homo sapiens) (UniProt Q8NFQ8). Description: small molecules binding lysate-expressed LULL1 – cell lysate, human LULL1 lysate, 635/667 nm fluorescence, primary screen (AID 1092).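 Also: probe is lysate of COS7 cells overexpressing human LULL1; score merges per-feature 667 nm fluorescence with signal-to-noise.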 The conditions noted are these: small-molecule microarray, hLULL1 lysate binding, 635 nm fluorescence; higher = more signal.
Chain of Torsin-1A-interacting protein 2 (Homo sapiens) (Q8NFQ8 whole entry, looked up): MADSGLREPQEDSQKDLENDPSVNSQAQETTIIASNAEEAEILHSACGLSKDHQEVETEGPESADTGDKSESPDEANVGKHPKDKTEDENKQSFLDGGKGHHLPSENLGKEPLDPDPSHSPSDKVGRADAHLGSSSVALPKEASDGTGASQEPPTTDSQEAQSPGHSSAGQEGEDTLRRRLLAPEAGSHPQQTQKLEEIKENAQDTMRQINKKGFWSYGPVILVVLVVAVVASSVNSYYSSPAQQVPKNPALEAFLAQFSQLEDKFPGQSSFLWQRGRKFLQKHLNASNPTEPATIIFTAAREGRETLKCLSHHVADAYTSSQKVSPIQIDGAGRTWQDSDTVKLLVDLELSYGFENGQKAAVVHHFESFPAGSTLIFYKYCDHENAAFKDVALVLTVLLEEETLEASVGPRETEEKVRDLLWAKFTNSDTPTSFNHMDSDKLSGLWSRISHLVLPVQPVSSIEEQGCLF
Experiment [16] can be described thus: optical density change of DRC41 E. coli – strain DRC41, OD650, 24 h, E. coli filamentation project, primary screen (AID 1093).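 Also: MC1000 strain lacking acrAB efflux and sulA so SOS filamentation is blocked; test concentration not given here.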 The note with it: E. coli DRC41 growth, higher = more signal, called active from +8 up or from −8 down.
Experiment [17] can be described thus: probe aLefty2 binding to arrayed compounds – biochemical, biotinylated probe, 635/667 nm fluorescence, primary screen (AID 1094).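 Also: score merges spot fluorescence near 667 nm with spot signal-to-noise ratio.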 The note with it: small-molecule microarray, higher = more signal.
The test system of experiment [18] is Noggin (protein binding on small-molecule microarray). Description: small molecules binding Noggin protein – biochemical, 635/667 nm fluorescence, primary screen (AID 1095).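 Also: score merges 667 nm feature fluorescence with signal to noise over triplicate slides.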 The note with it: 635 nm fluorescence, higher = more signal.
Experiment [19] deals with Neurogenic locus notch homolog protein 3 (Homo sapiens) (UniProt Q9UM47). The experiment in a line: small molecules binding NOTCH3 protein – biochemical, 635/667 nm fluorescence, primary screen (AID 1096). The conditions noted are these: small-molecule microarray, 635 nm fluorescence, higher = more signal.
Experiment [20] can be described thus: probe aEGFR binding to arrayed compounds – biochemical, biotinylated probe, 635/667 nm fluorescence, primary screen (AID 1097).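 Also: probe is a biotinylated anti-EGFR antibody binding compounds printed on slides; score combines fluorescence near 667 nm and signal to noise of each spot.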 The conditions noted are these: small-molecule microarray, higher = more signal.

Active and inactive are the calls of the source.

Chain of Pro-neuregulin-1, membrane-bound isoform (Homo sapiens) (Q02297 whole entry, looked up, the tested form may be a part, canonical isoform): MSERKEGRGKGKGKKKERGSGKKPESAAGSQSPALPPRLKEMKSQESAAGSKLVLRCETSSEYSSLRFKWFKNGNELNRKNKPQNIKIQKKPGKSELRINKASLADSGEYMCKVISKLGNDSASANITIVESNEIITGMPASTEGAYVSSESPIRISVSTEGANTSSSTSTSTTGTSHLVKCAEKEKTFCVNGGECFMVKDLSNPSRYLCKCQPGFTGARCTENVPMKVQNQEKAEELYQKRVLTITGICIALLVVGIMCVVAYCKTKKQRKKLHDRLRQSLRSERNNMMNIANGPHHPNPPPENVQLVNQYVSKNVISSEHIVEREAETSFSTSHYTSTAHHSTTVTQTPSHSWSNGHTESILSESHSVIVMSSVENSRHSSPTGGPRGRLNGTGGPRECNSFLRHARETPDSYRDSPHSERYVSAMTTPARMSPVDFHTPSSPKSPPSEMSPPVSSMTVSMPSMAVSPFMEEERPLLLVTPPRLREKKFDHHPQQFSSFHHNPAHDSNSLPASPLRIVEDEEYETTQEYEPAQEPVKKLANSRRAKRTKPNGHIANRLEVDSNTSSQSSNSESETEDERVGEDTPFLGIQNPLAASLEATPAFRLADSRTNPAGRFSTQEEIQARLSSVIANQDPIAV

`CCC=CCCC(OC(=O)c1ccc(Br)cc1)C1=CCCCC1=O` (stereo not given): the composite z-score is 0.122 in experiment [1]; 0.333 in experiment [2]; 0.543 in [3]; -0.0363 in experiment [4]; -0.164 in experiment [5]; 0.714 in experiment [6]. In addition, the composite z-score in experiment [7] was 0.878; in experiment [9], 0.336; in [10] it was 0.0826; in [11], 1.33; in experiment [15], 1.35; in experiment [17], -0.0018. For the same molecule, the composite z-score is 0.493 in experiment [18], 0.554 in experiment [19] and -0.0187 in [20]. In addition, the z-score in experiment [8] is 0.796 (inactive); in [12], -1.32 (inactive); in [13], -5.44 (inactive); in experiment [14] it was -2.98 (inactive); in [16], -0.133 (inactive).
Regarding `COC(=O)[C@H](C)NC(=O)CCC1CC(OC(=O)NCc2ccc3c(c2)OCO3)CC2(CCCC(COC(=O)NCC3CCCCC3)O2)O1` (stereo not given in full), the composite z-score was -0.632 in experiment [1]; 0.0369 in experiment [2]; -0.0158 in [3]; 0.847 in experiment [4]; 1.08 in experiment [5]; 0.586 in [6]. Further, the composite z-score in [7] is 1.18; in experiment [9], 0.315; in experiment [10], 0.231; in experiment [11] it was 1.46; in experiment [15], 2.28; in experiment [17], -0.0576. Also, the composite z-score in experiment [18] is 1.1; in experiment [19] it was 1.1; in experiment [20] it was -0.0139. Besides, the z-score in experiment [8] was 0.0762 (inactive); in experiment [12] it was 0.147 (inactive); in [13], 0.803 (inactive); in experiment [14], 1.45 (inactive); in [16], -0.0678 (inactive).
In the case of `C#CCCCON=C1C[C@@H](O)[C@@H](O)[C@@H]2[C@@H]3C(=O)N(c4ccc(F)cc4F)C(=O)[C@@H]3CC[C@H]12`, the composite z-score is -0.381 in [1]; 0.872 in experiment [2]; -0.0788 in experiment [3]; 0.216 in experiment [4]; 0.342 in experiment [5]; 0.454 in [6]. The composite z-score was 0.765 in [7]; 0.326 in experiment [9]; 0.0373 in experiment [10]; 1.43 in experiment [11]; 2.13 in experiment [15]; -0.226 in [17]. The composite z-score in [18] was 0.844; in experiment [19], 0.793; in experiment [20], -0.0187. Besides, the z-score in experiment [8] was -1.17 (inactive); in experiment [12] it was -0.989 (inactive); in [13], -1.41 (inactive); in [14], -1.5 (inactive); in [16], 0.534 (inactive).
In the case of `C[C@@H]1CC[C@H]2C(=O)O[C@@H](COc3ccc(C(C)(C)C)cc3)CN2[C@@H]1c1ccc(Br)cc1`, the composite z-score is -0.368 in experiment [1]; -0.257 in [2]; -0.162 in experiment [3]; -0.249 in [4]; -0.538 in experiment [5]; -0.0758 in [6]. The composite z-score in [7] is -0.976; in experiment [9] it was -0.217; in [10], -0.134; in experiment [11], -0.118; in [15], -0.158; in experiment [17], 0.464. The composite z-score in experiment [18] is -0.835; in experiment [19], -0.91; in experiment [20], -0.0946. Further, the z-score is 1.03 (inactive) in [8]; 0.228 (inactive) in [12]; -0.492 (inactive) in [13]; 0.147 (inactive) in experiment [14]; -0.0121 (inactive) in experiment [16].
With `Cc1ccc(S(=O)(=O)N[C@H]2COC(=O)CC=C[C@H](C)[C@@H](NS(=O)(=O)c3ccc(C)cc3)COC(=O)CC=C[C@@H]2C)cc1`, the composite z-score in experiment [1] is -0.546; in [2] it was 0.391; in experiment [3] it was 0.16; in experiment [4], 0.395; in experiment [5] it was 0.434; in [6] it was -0.107. For the same molecule, the composite z-score in [7] is 0.0446; in [9], -0.118; in [10] it was 0.166; in experiment [11], 0.405; in experiment [15], 0.247; in experiment [17] it was -0.126. Also, the values for the composite z-score in experiment [18], in experiment [19] and in experiment [20] were 0.601, 0.321 and -0.068, respectively. Further, the z-score in experiment [8] is 1.41 (inactive); in experiment [12] it was -0.293 (inactive); in experiment [13], 0.518 (inactive); in experiment [14], 0.0667 (inactive); in experiment [16] it was 0.0401 (inactive).

The values are drawn from PubChem BioAssay.
